TbPYK inhibitor: inhibitors of Trypanosoma brucei pyruvate kinase | Q57TT1 | 410,000 compounds, 0.12% hits | AID 624173 | TbPYK enzyme, Kinase-Glo Plus ATP luminescence, 45 min | Potency, µM (titrated, usually from 76.8 µM), without a hit: at the highest dose activity, negative = inhibition, most hits filed as inhibitors; further: potency means the concentration at half of the fitted maximal effect; on the % scale 0 is the no-effect control and ±100 the full control effect; nearly all actives have a fitted effect of over 50% in size
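Readout: single end-point luminescence (Kinase-Glo Plus, 10 min). Reaction conditions were TbPYK/substrate plus 130 uM ADP, 45 min at RT, pH 7.2 TEA buffer. No-enzyme wells served as controls, and data were normalized before concentration-response fitting.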
Shiga inhibitor: Shiga toxin inhibition; AID 2315; inhibition, % at 38.7 µM; 290,000 compounds, 9.2% hits; Vero cells, Shiga toxin protein synthesis inhibition reporter; in the data active means inhibition mostly above about 28%, no sharp cut-off; inactive means mostly below about 43%; further: 0% is about no effect
NS1 inh: influenza NS1 inhibition; AID 2326; 270,000 compounds, 0.4% hits; Potency, µM (series often up to 46.1 µM), for the others: at the highest dose activity, positive = more growth; calls by dose curve; further: potency means the concentration at half of the fitted maximal effect; actives are rising curves; nearly all actives have a fitted effect of over 50% in size
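Growth recovery, yeast-based: influenza A NS1 expressed in S. cerevisiae causes slow growth, and suppressors are detected by OD600. The parent strain without NS1 is used as positive control.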
LmPK inh: blocks Leishmania mexicana pyruvate kinase activity. Potency, µM (top dose mostly 57.5 µM), inactives show top-dose activity change, negative = inhibition, hits mostly inhibitors. purified LmPK, Kinase-Glo ATP luminescence, 1 h. 290,000 compounds, 0.37% hits. Q27686; further: potency means the concentration at half of the fitted maximal effect; on the % scale 0 is the no-effect control and ±100 the full control effect
Target sequence (Q27686 whole entry, looked up): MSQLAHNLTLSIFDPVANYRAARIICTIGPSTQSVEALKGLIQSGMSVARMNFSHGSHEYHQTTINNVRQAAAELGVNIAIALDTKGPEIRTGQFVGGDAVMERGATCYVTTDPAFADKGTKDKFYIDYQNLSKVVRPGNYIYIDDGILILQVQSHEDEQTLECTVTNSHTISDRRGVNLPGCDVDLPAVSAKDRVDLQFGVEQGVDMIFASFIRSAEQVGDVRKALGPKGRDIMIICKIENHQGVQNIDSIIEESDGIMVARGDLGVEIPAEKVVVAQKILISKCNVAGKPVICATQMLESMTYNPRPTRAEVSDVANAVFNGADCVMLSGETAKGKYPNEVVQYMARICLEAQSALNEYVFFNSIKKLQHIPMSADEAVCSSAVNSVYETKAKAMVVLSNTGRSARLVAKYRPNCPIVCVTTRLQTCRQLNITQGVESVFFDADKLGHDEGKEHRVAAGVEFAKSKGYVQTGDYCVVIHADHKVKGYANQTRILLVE
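qHTS format; LmPK 0.1 nM; substrates PEP 0.5 mM and ADP 0.1 mM. One-hour room-temperature incubation, then coupled luciferase luminescence; 0.5 nM enzyme wells mark activation.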
CHX counter: counter-screen for Shiga toxin inhibitors: cycloheximide protein synthesis inhibition | cell reporter, cycloheximide protein synthesis inhibition counterscreen | max response, % | 300,000 compounds, 12% hits | AID 2314; in the data active means max response mostly above about 13%, no sharp cut-off; inactive means mostly below about 14%; further: read at 38.3 µM for the half of the compounds with a filed dose; 0% is about no effect
SARS PLpro yeast: SARS-CoV PLP inhibition in yeast | S. cerevisiae expressing SARS-CoV PLpro, growth rescue | Potency, µM (titrated, usually from 32.9 µM), for inactives: top-dose activity, positive = growth rescue, usual class: activators | 330,000 compounds, 0.19% hits | AID 485353; calls by dose curve; further: potency means the concentration at half of the fitted maximal effect; 0% is about no effect; nearly all actives have a fitted effect of over 55% in size
* hit, by the source's call. Many of the other results were omitted from the sample, so hits are more common in it than they were. Unless noted, the call rests on the fitted dose curve; in most records, active means well fitted curve in the direction sought with a large enough effect; inconclusive means small, poorly fitted or top-dose-only effect, or another doubt; inactive means no such curve, though single readings can be large; an effect the other way counts as inactive or inconclusive.

What do the screens show for `COc1ccc(CC(=O)Nc2ccc(-c3noc(-c4ccccc4OC)n3)cc2)cc1`?
TbPYK inhibitor: -3%; Shiga inhibitor: 31; NS1 inh: -8%; LmPK inh: 4%; CHX counter: 27*; SARS PLpro yeast: 5%

Results for O=C(CNc1ccc(Oc2ccccc2)cc1)N1CCOCC1 ?
TbPYK inhibitor: -11%; Shiga inhibitor: 36*; NS1 inh: -8%; LmPK inh: -7%; CHX counter: 12*; SARS PLpro yeast: 2%

Results for CC1CCc2c(sc3nnn(CC(=O)Nc4c(C(C)C)cccc4C(C)C)c(=O)c23)C1 (configuration not stated) ?
TbPYK inhibitor: -9%

What do the screens show for `COc1ccc(NC(=O)Nc2ccccc2SC)c(OC)c1`?
TbPYK inhibitor: -11%; Shiga inhibitor: 29; NS1 inh: 5%; LmPK inh: -1%; CHX counter: -1; SARS PLpro yeast: 0%

Results for CC(C)(C)c1cc(NC(=O)c2cccc([N+](=O)[O-])c2)no1 ?
TbPYK inhibitor: -11%; Shiga inhibitor: 92*; NS1 inh: inconclusive; LmPK inh: 0%; CHX counter: 59*; SARS PLpro yeast: -1%

Results for COC(=O)c1ccc2c(c1)C(C)(C)C(/C=C/c1ccccc1O)=[N+]2C ?
TbPYK inhibitor: inconclusive; Shiga inhibitor: -26; NS1 inh: 8%; LmPK inh: 14µM*; CHX counter: -13; SARS PLpro yeast: -24%

Results for NNc1ncnc2c1cnn2-c1ccccc1 ?
TbPYK inhibitor: -5%; Shiga inhibitor: 42; NS1 inh: 5%; LmPK inh: -5%; CHX counter: 38*; SARS PLpro yeast: 5%

How did COc1ccc(C2=C(C)C(=NCCCN3CCN(c4cc(C)ccc4C)CC3)NS2(=O)=O)cc1 do in these assays?
TbPYK inhibitor: -6%

What do the screens show for `CCCc1nnc(NC(=O)CCC(=O)NC2CCCC2)s1`?
TbPYK inhibitor: -6%; Shiga inhibitor: 17; NS1 inh: 8%; LmPK inh: -10%; CHX counter: -5; SARS PLpro yeast: 5%

Results for CCOc1cc(C(=O)Nc2ccc(-c3nc4ccccc4s3)cc2Cl)cc(OCC)c1OCC ?
TbPYK inhibitor: 3%

What do the screens show for `CCn1c(SCC(=O)NC2CC2)nnc1-c1cccc(OC)c1`?
TbPYK inhibitor: 3%; Shiga inhibitor: -7; NS1 inh: 9%; LmPK inh: -1%; CHX counter: -1; SARS PLpro yeast: 2%

What do the screens show for `CC(=O)NC1=NC(=O)/C(=C/c2cn(C(C)=O)nc2-c2ccccc2)S1`?
TbPYK inhibitor: 7.1µM*; Shiga inhibitor: -9; LmPK inh: -27%; CHX counter: 1; SARS PLpro yeast: -5%

What do the screens show for `N/C(=N\OC(=O)c1ccc(Cl)cc1Cl)c1ccncc1`?
TbPYK inhibitor: 0%; Shiga inhibitor: 82*; NS1 inh: 4%; LmPK inh: -13%; CHX counter: 30*; SARS PLpro yeast: 1%

Results for COc1ccc(C(=O)Nc2nc3cc4c(cc3s2)OCO4)c(OC)c1 ?
TbPYK inhibitor: 3%; Shiga inhibitor: 66*; NS1 inh: inconclusive; LmPK inh: 0%; CHX counter: 38*; SARS PLpro yeast: 0%

Results for O=C1c2ccccc2NC(c2ccccc2)N1/N=C/c1ccccc1 (configuration not stated) ?
TbPYK inhibitor: -3%; Shiga inhibitor: 37; NS1 inh: -37%; LmPK inh: 2%; CHX counter: 10; SARS PLpro yeast: -11%

Results for CCc1nc2c(OCc3c(C)noc3C)cccn2c1N(C=O)Cc1ccc(OC)cc1 ?
TbPYK inhibitor: 5%

Results for C=CCOn1c(=O)c(-c2cc3ccccc3o2)[n+]([O-])c2ccccc21 ?
TbPYK inhibitor: -17%; Shiga inhibitor: 120*; NS1 inh: -10%; LmPK inh: 0%; CHX counter: 38*; SARS PLpro yeast: -9%

How did Cc1[nH]n(-c2ccccc2)c(=O)c1/C=C1/C=c2ccccc2=N1 do in these assays?
TbPYK inhibitor: 3%; Shiga inhibitor: 17; LmPK inh: 3%; CHX counter: 17*; SARS PLpro yeast: -5%

How did Cc1ccc(S(=O)(=O)N(C)C)cc1NC(=O)C(C)OC(=O)C1CCCC1 (configuration not stated) do in these assays?
TbPYK inhibitor: -2%; SARS PLpro yeast: -3%

What do the screens show for `N/C(=N\OC(=O)c1ccc2c(c1)OCO2)c1cccnc1`?
TbPYK inhibitor: -23%; Shiga inhibitor: 58*; NS1 inh: 3%; LmPK inh: 25µM*; CHX counter: 21*; SARS PLpro yeast: -2%

How did Cc1cc(-c2cc(-c3ccccc3)on2)nc(NC2CCCC2)n1 do in these assays?
TbPYK inhibitor: 4%; Shiga inhibitor: 34*; NS1 inh: -33%; LmPK inh: 3%; CHX counter: 21; SARS PLpro yeast: -16%

What do the screens show for `O=C(NCCCCc1ccccc1)c1ccccc1`?
TbPYK inhibitor: 3%; Shiga inhibitor: 28; LmPK inh: 5%; CHX counter: 15*; SARS PLpro yeast: 2%

What do the screens show for `CNC(=O)c1ccc(-c2nc(-c3ccccc3)cs2)cc1`?
TbPYK inhibitor: -4%; Shiga inhibitor: 43*; NS1 inh: -4%; LmPK inh: 4%; CHX counter: 32*; SARS PLpro yeast: -2%

Results for COc1cccc(C(=O)CSc2nnc(-c3cc(OC)cc(OC)c3)o2)c1 ?
TbPYK inhibitor: 2%; Shiga inhibitor: -13; NS1 inh: -1%; LmPK inh: 3%; CHX counter: 2; SARS PLpro yeast: -1%

Results for Cc1cc(C)cc(NC(=O)CCS(=O)(=O)c2ccc3c(c2)oc(=O)n3C)c1 ?
TbPYK inhibitor: 1%

What do the screens show for `O=[N+]([O-])c1ccc(S(=O)(=O)N/N=C/c2ccc3c(c2)OCO3)cc1`?
TbPYK inhibitor: -2%; Shiga inhibitor: 50*; NS1 inh: -11%; LmPK inh: 0%; CHX counter: 31*; SARS PLpro yeast: -3%

Results for COc1cccc(-c2nnc3n2N=C(c2c(OC)cccc2OC)CS3)c1OC ?
Shiga inhibitor: -4; CHX counter: -5

Results for CN1CCN(c2ccc(C(F)(F)F)cc2NC(=O)c2ccco2)CC1 ?
TbPYK inhibitor: 1%; Shiga inhibitor: -13; NS1 inh: 5%; LmPK inh: -1%; CHX counter: -3; SARS PLpro yeast: 0%

What do the screens show for `Oc1c(C(c2ccccc2)N2CCC(O)CC2)sc2nc(-c3ccco3)nn12` (configuration not stated)?
TbPYK inhibitor: 9%

Assay outcomes: PubChem, National Center for Advancing Translational Sciences (NCATS)
